Laboratory results reported in PubChem BioAssay (NCI).
Where “and” joins values, the source holds several entries; their conditions need not be identical. Equal values may be shown once. Compounds without any hit were thinned out: in the full panel of roughly 83,000, 20% have a hit.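 Each cell line was grown in a 96-well plate and treated with one concentration of compound for 48 hours. Values below 10 were considered active.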 Calls of active or inactive are those of the source.

What was measured:
Experiment in all cases: NCI-60 one-dose screen, 48 h (100 = growth as untreated, 0 = no growth, -100 = all killed)
T-47D breast = tested on: T-47D breast
BT-549 breast = tested on: BT-549 breast
MDA-MB-435 melanoma = tested on: MDA-MB-435 melanoma
SW-620 colon = conditions: 10 µM unless noted
MCF7 breast = tested on: MCF7 breast
HCT-116 colon = tested on: HCT-116 colon
HCC-2998 colon = conditions: 10 µM unless noted
KM12 colon = tested on: KM12 colon

Measured: growth

Cn1c2ccccc2c2nnc(N/N=C/c3ccccn3)nc21
active: BT-549 breast; 10 µM unless noted -24.2%
inactive: T-47D breast; 10 µM unless noted 19.2% | MDA-MB-435 melanoma; 10 µM unless noted 19.1% | SW-620 colon 31.3% | MCF7 breast; 10 µM 13.3% | HCT-116 colon; 10 µM unless noted 14.4% | HCC-2998 colon 34.5% | KM12 colon; 10 µM unless noted 23%

O=[N+]([O-])c1ccc2c(N=Nc3ccc4ccccc4c3O)c(O)cc(S(=O)(=O)O)c2c1
inactive: T-47D breast; 10 µM unless noted 96.1% | BT-549 breast; 10 µM unless noted 92.4% | MDA-MB-435 melanoma; 10 µM unless noted 97% | SW-620 colon 92.2% | MCF7 breast; 10 µM 98.6% | HCT-116 colon; 10 µM unless noted 93.3% | HCC-2998 colon 94.4% | KM12 colon; 10 µM unless noted 95.6%

Cc1ccnc(NC(c2ccccc2)c2ccc3cccnc3c2O)c1 (configuration not stated)
inactive: T-47D breast; 10 µM unless noted 54.7% | BT-549 breast; 10 µM unless noted 57.1% | MDA-MB-435 melanoma; 10 µM unless noted 30.5% | SW-620 colon 48.9% | MCF7 breast; 10 µM 22.4% | HCT-116 colon; 10 µM unless noted 31.8% | HCC-2998 colon 27.3% | KM12 colon; 10 µM unless noted 32.8%

O=C(Nc1c(Cl)cccc1Cl)Oc1cccc2cccnc12
active: T-47D breast; 100 µM 7.28% | MCF7 breast; 10 µM 3.58% | MCF7 breast; 100 µM -1.84% | HCT-116 colon; 100 µM 8.1% | KM12 colon; 100 µM 5.56%
inactive: T-47D breast; 10 µM 30.2% | BT-549 breast; 10 µM 78.5% | BT-549 breast; 100 µM 23.5% | MDA-MB-435 melanoma; 10 µM 53.6% | MDA-MB-435 melanoma; 100 µM 23.8% | HCT-116 colon; 10 µM 14.3% | KM12 colon; 10 µM 47%

O=Nc1ccccc1N=O
inactive: T-47D breast; 10 µM unless noted 94.3% | BT-549 breast; 10 µM unless noted 92.7% | MDA-MB-435 melanoma; 10 µM unless noted 87.3% | SW-620 colon 77.5% | MCF7 breast; 10 µM 65.1% | HCT-116 colon; 10 µM unless noted 92.8% | HCC-2998 colon 93.9% | KM12 colon; 10 µM unless noted 91.3%

O=C(Nc1cccc(Br)c1)Oc1cccc2cccnc12
inactive: T-47D breast; 10 µM 92% | BT-549 breast; 10 µM 90.5% | BT-549 breast; 100 µM 12.7% | MCF7 breast; 10 µM 92.9% | HCT-116 colon; 10 µM 92.7% | KM12 colon; 10 µM 110% | KM12 colon; 100 µM 40.1%
active: T-47D breast; 100 µM 2.98% | MCF7 breast; 100 µM -37.7% | HCT-116 colon; 100 µM 1.93%

CC1=CC(O)C2CC1C2(C)C (configuration not stated)
inactive: T-47D breast; 10 µM unless noted 96% and 106% | BT-549 breast; 10 µM unless noted 98.9% | MDA-MB-435 melanoma; 10 µM unless noted 103% and 97.3% | SW-620 colon 105% and 108% | MCF7 breast; 10 µM 101% and 98.9% | HCT-116 colon; 10 µM unless noted 103% | KM12 colon; 10 µM unless noted 101% and 114%

O=C(CC1(O)C(=O)Nc2c(Cl)ccc(Cl)c21)c1ccc(Cl)cc1Cl (configuration not stated)
inactive: T-47D breast; 10 µM unless noted 75.5% | BT-549 breast; 10 µM unless noted 90.2% | MDA-MB-435 melanoma; 10 µM unless noted 91.6% | SW-620 colon 105% | MCF7 breast; 10 µM 91.6% | HCT-116 colon; 10 µM unless noted 89.9% | KM12 colon; 10 µM unless noted 102%

CN1c2ccccc2C(C)(C)C12C=Cc1cc(O)ccc1O2 (configuration not stated)
inactive: T-47D breast; 10 µM unless noted 40.2% | BT-549 breast; 10 µM unless noted 33.2% | SW-620 colon 46.9% | HCT-116 colon; 10 µM unless noted 67.9% | KM12 colon; 10 µM unless noted 18.7%
active: MDA-MB-435 melanoma; 10 µM unless noted -66.4% | MCF7 breast; 10 µM 5.47%

C=CCOc1ccc(N=NC(C#N)C#N)cc1
inactive: BT-549 breast; 10 µM unless noted 92.1% | MDA-MB-435 melanoma; 10 µM unless noted 88.3% | SW-620 colon 40.4% | MCF7 breast; 10 µM 22.6% | HCT-116 colon; 10 µM unless noted 46.8% | KM12 colon; 10 µM unless noted 100%
active: T-47D breast; 10 µM unless noted -2.81%

CCCCCCCCCCCCCCCCCCOP(=O)([O-])OC1CC[N+](C)(C)CC1
inactive: SW-620 colon 46.3% and 25% | MCF7 breast; 10 µM 38.5% and 18.4%
active: T-47D breast; 10 µM unless noted -18.4% and 2.5% | HCC-2998 colon 5.08% and -75.7% | KM12 colon; 10 µM unless noted -44.2% and -95.1%
19.5% (inactive) and -41.9% (active): HCT-116 colon; 10 µM unless noted
15.8% (inactive) and -67.3% (active): MDA-MB-435 melanoma; 10 µM unless noted
24.3% (inactive) and -14.9% (active): BT-549 breast; 10 µM unless noted

CC(=O)Nc1cccc2cc(O)ccc12
inactive: T-47D breast; 10 µM unless noted 97% and 103% | BT-549 breast; 10 µM unless noted 118% and 145% and 94.5% | MDA-MB-435 melanoma; 10 µM unless noted 107% and 117% and 103% | SW-620 colon 104% and 92% and 98.7% | MCF7 breast; 10 µM 99.3% and 99.8% and 91.6% | HCT-116 colon; 10 µM unless noted 85.9% and 103% and 91.2% | KM12 colon; 10 µM unless noted 110% and 90.7% and 103%

COc1ccc(N=N/N=c2\sc3cc(OC)ccc3n2C)cc1
inactive: T-47D breast; 10 µM unless noted 83.6% | BT-549 breast; 10 µM unless noted 95.5% | MDA-MB-435 melanoma; 10 µM unless noted 104% | SW-620 colon 102% | MCF7 breast; 10 µM 78.9% | HCT-116 colon; 10 µM unless noted 95.8% | KM12 colon; 10 µM unless noted 95%

Nc1nc(N)c2nc(CNc3ccc(C(=O)NC(CCC(=O)O)C(=O)O)cc3)cnc2n1 (configuration not stated)
16.6% (inactive) and 3.42% (active): HCC-2998 colon
inactive: T-47D breast; 10 µM unless noted 58% and 55.5% | BT-549 breast; 10 µM unless noted 45.3% and 45.4% | MDA-MB-435 melanoma; 10 µM unless noted 35.8% and 24.4% | SW-620 colon 27.6% and 55.3% | MCF7 breast; 10 µM 18% and 16.3% | HCT-116 colon; 10 µM unless noted 21.2% and 10.3% | KM12 colon; 10 µM unless noted 38.7% and 30.8%
